This note sets out measurements from PubChem BioAssay.

The nature of test [1]: liver-stage malaria parasite growth inhibition, primary screen, cell-based, HepG2, luciferase luminescence, HepG2 viability (AID 624349; in the data active means parasite load remaining mostly below about 12%, no sharp cut-off; inactive means mostly above about 10%;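 further: 100% = mean of DMSO negative control wells on the same plate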). The note with it: P. berghei liver stage in HepG2, luciferase luminescence, concentration not given here; parasite load remaining: stronger effect = lower value; viability: measured here: HepG2 viability without parasites.
The nature of test [2]: differential killing of epithelial or mesenchymal cells, primary screen, imaging, PC-3E GFP, TEM4-18 mCherry, co-culture (AID 1345086;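 active means compounds killing one labelled cell type while sparing the other, by normalised counts and ratio limits, not self-fluorescent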;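 on all read-outs here: cells exposed to compound for 72 h before imaging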;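 on red/green cell ratio (normalised): normalised mesenchymal count divided by normalised epithelial count so high means epithelial killing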). The note with it: imaging cell counts, at 1 µM; for red/green cell ratio (normalised): actives lie on both sides, counts scaled to control wells, 1 = unselective.
Test [3] can be described thus: growth inhibition of DIPG glioma cells, dose response, cell-based, SU-DIPG-XIII, MIPE4.0, CellTiter-Glo, qHTS (AID 1347061; cut-off not given, nearly all actives have AC50 up to about 37 µM;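 further: cells exposed to compound for 48 hours before readout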). The note with it: SU-DIPG-XIII viability, CellTiter-Glo ATP luminescence. A general note: ATP-based viability assays read luminescence as a measure of living cells.
Test [4] in a line: growth inhibition of DIPG glioma cells, dose response, cell-based, JHH-DIPG-1, MIPE4.0, CellTiter-Glo, qHTS (AID 1347062; cut-off not given, nearly all actives have AC50 up to about 27 µM). The note with it: JHH-DIPG-1 viability, CellTiter-Glo ATP luminescence.
The nature of test [5]: growth inhibition of DIPG glioma cells, dose response, cell-based, SU-DIPG-IV, MIPE4.0, CellTiter-Glo, qHTS (AID 1347063).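 Further: compound exposure lasted 48 hours before the viability readout.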 To be noted: SU-DIPG-IV viability, CellTiter-Glo ATP luminescence.
Test [6] in a line: SU-DIPG-VI glioma cell viability, MIPE4.0 library, CellTiter-Glo luminescence, qHTS (AID 1347066).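 Further: cells exposed to compound for 48 hours before readout.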 To be noted: CellTiter-Glo ATP luminescence.
The nature of test [7]: sensitizers of A549 cells to miR-34 induction, primary screen, imaging, A549 dox-inducible miR-34, nuclei and caspase counts (AID 1347080;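 active means compounds whose cell count with miR-34 switched on is under 0.7 times the count with it off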). To be noted: A549 miR-34 inducible, Hoechst nuclei count, 48 h.
In test [8] the target is Mitogen-activated protein kinase 7 (Homo sapiens) (UniProt Q13164). In words: ERK5 transactivation activators in reporter cells, primary screen, cell-based, HTS (AID 1508626;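 active means luciferase signal above three times the same-plate solvent-only control wells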;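 further: luciferase driven by Gal4-ERK5 fusion binding five Gal4 sites before minimal TATA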). To be noted: HeLa Gal4-ERK5 transactivation, 18 h, at 5 µM, stronger effect = higher value.
Chain of Mitogen-activated protein kinase 7 (Homo sapiens) (Q13164 whole entry, looked up, the tested form may be a part): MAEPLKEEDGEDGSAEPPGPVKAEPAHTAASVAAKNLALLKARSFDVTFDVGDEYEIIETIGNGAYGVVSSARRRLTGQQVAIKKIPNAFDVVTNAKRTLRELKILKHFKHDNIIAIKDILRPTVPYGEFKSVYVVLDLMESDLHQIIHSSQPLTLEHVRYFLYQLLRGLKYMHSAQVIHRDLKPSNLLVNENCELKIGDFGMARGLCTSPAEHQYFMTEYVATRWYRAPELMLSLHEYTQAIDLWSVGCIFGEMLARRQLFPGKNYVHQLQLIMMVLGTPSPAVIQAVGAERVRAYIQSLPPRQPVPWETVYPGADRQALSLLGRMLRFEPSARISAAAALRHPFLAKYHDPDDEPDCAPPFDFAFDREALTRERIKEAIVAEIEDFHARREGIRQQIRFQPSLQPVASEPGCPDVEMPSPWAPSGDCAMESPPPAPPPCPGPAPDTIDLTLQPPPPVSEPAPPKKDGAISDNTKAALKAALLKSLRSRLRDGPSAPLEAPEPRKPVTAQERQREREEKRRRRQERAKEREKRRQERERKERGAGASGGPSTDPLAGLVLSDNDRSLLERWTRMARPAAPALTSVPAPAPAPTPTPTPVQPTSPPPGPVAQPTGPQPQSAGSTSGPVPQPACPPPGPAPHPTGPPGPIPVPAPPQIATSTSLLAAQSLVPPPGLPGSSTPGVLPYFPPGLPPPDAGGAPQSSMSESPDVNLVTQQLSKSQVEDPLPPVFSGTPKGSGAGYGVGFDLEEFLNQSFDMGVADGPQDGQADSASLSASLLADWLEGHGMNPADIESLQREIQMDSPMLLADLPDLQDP
The nature of test [9]: growth inhibition of DIPG glioma cells, dose response, cell-based, SU-DIPG-XVII, MIPE5.0, CellTiter-Glo, qHTS (AID 1347060; cut-off not given, nearly all actives have AC50 up to about 26 µM). To be noted: SU-DIPG-XVII viability, CellTiter-Glo ATP luminescence.
Test [10] can be described thus: growth inhibition of DIPG glioma cells, dose response, cell-based, SU-DIPG-XIII, MIPE5.0, CellTiter-Glo, qHTS (AID 1347064; cut-off not given, nearly all actives have AC50 up to about 23 µM). To be noted: SU-DIPG-XIII viability, CellTiter-Glo ATP luminescence.
The nature of test [11]: viability loss in pontine glioma line – cell-based, SU-DIPG-XXV, MIPE5.0, CellTiter-Glo, qHTS, dose response (AID 1347065; cut-off not given, nearly all actives have AC50 up to about 26 µM;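 further: cells exposed to compound for 48 hours before ATP readout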). The note with it: CellTiter-Glo ATP luminescence.
The nature of test [12]: SU-DIPG-XXV glioma cell viability, MIPE5.0 library, qHTS (AID 1347068; cut-off not given, nearly all actives have IC50 up to about 30 µM).
The nature of test [13]: circadian clock period modulators, cell-based, LOPAC library, luminescence reporter (AID 2774; call rule not given here;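 further: values are relative to mean of DMSO wells on each plate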). To be noted: circadian reporter cells, at 7 µM, actives lie on both sides.
Test [14] deals with Hepatitis C virus NS3 helicase. The test can be described thus: HCV NS3 helicase inhibitors, primary screen, biochemical, fluorescence polarization, LOPAC1280 library (AID 687035; in the data active means inhibition above about 37%). To be noted: Purified HCV NS3 helicase, Cy5-dT15 ssDNA binding fluorescence polarization; stronger effect = higher value; concentration not given here.
The nature of test [15]: Cy5 fluorescence quenching or enhancement artefacts, artefact control for HCV NS3 helicase inhibitor project, biochemical, LOPAC1280 (AID 687037; call rule not given here). To be noted: Cy5-DNA-NS3h complex fluorescence interference counterscreen. A general note: Counterscreens check selectivity or assay interference.
Test [16] is described as follows: JHH-DIPG-1 glioma cell viability, MIPE5.0 library, CellTiter-Glo luminescence, qHTS (AID 1347067; cut-off not given, nearly all actives have AC50 up to about 26 µM;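 further: cells exposed to compound for 48 hours before readout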). The note with it: JHH-DIPG-1 glioma viability, CellTiter-Glo ATP luminescence.
Test [17] in a line: phospholipid biosynthesis inhibitors in animal cells, primary screen, cell-based, LOPAC library, screen 4 (AID 1347384; call rule not given here). The note with it: phospholipid biosynthesis inhibition screen, at 10 µM.
Test [18] in a line: viability rescue of complex I mutant cybrids, primary screen, cell-based, galactose medium, ATP luminescence (AID 1645843;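 active means z-score of at least 1.8 in each of two replicates, scored against plate mean and spread of sample wells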;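 further: positive z means more ATP and so rescue of galactose-driven cybrid death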). The note with it: complex I mutant cybrid cells, 72 h, stronger effect = higher value.
The target of test [19] is NAD(+) hydrolase SARM1 (Homo sapiens) (UniProt Q6SZW1). The test can be described thus: SARM1 TIR NADase inhibitors, cell lysate, NAD-Glo luminescence (AID 1508614;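 active means compound whose remaining NAD level is above about 45 nM, limit read from the data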). To be noted: SAM-TIR HEK293T lysate NADase, at 1 µM, stronger effect = higher value.
Chain of NAD(+) hydrolase SARM1 (Homo sapiens) (Q6SZW1 whole entry, looked up): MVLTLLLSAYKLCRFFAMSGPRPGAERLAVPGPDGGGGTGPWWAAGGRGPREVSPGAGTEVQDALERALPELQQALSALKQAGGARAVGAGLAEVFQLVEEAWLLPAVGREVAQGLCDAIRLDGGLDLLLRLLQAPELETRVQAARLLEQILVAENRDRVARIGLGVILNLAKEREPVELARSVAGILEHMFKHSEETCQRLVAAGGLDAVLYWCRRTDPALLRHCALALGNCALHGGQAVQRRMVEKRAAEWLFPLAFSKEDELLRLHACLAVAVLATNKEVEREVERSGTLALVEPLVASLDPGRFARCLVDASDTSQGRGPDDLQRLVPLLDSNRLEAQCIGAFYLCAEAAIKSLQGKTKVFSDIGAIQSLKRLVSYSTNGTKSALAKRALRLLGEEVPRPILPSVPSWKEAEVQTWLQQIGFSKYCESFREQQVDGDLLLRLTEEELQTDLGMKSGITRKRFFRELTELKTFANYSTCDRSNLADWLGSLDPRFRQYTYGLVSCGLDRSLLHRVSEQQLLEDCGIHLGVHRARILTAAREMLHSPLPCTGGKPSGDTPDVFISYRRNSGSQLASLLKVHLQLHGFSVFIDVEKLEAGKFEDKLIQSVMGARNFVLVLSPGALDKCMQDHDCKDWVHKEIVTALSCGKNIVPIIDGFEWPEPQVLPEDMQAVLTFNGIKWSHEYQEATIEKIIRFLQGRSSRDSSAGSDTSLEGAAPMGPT
Where [20] appears, read: measured here: epithelial PC-3E GFP cell survival.
[21] abbreviates: measured here: mesenchymal TEM4-18 mCherry cell survival.
Where [22] appears, read: stronger effect = lower value, cell number ratio, induced over uninduced.
[23] abbreviates: measured here: relative caspase fold change +Dox/-Dox.
[24] abbreviates: measured here: total cells with miR-34 induction, stronger effect = lower value.
Setting [25] is: measured here: total cells without miR-34 induction.

“And” between values parts separate entries of the source, which are not always exact repeats. Equal entries are not always repeated. Records with an inconclusive call do not appear. The source made the active and inactive calls. Unless noted, cut-off not given; nearly all actives show AC50 up to about 30 µM.

Regarding `CN(C)CC[C@H](c1ccc(Cl)cc1)c1ccccn1`, the parasite load remaining in test [1] is 101% (inactive) and 66.4% (inactive). Further, in test [1], the viability – broadly, a read-out of living cells in per cent, often relative to untreated cells – is 77.5% and 96.6%. The red/green cell ratio (normalised) in test [2] is 1.35 (inactive). In addition, the figures for the normalised cell number in test [2] (setting [20]) and in [2] (setting [21]) were 0.95 and 1.28, respectively. For the same compound, the outcome in test [3], in test [4], in test [5] and in [6] was inactive. The fold change in test [7] (setting [22]) is 0.84 (inactive); in test [7] (setting [23]), 2.94. Besides, the cell count amounted to 10500 in [7] (setting [24]) and 12500 in [7] (setting [25]). Further, the luciferase signal in [8] is 80 AU (inactive).
Regarding `O=c1ccn([C@@H]2O[C@H](CO)[C@@H](O)[C@H]2O)c(=O)[nH]1`, the red/green cell ratio (normalised) in [2] was 0.9 (inactive). Moreover, the normalised cell number in [2] (setting [20]) came to 1; in test [2] (setting [21]), 0.9. In addition, the result in [9], in test [4], in test [5], in [10], in [11] and in test [6] was inactive. For the same compound, the compound was called inactive in test [12].
As for `Nc1nc(N)c2nc(CNc3ccc(C(=O)NC(CCC(=O)O)C(=O)O)cc3)cnc2n1` (stereo not given), the period change in test [13] was -0.245 h (inactive). Moreover, the parasite load remaining in test [1] was 160% (inactive). In test [1], this compound had a viability of 70.2%. Also, in test [14], the inhibition (usually the change of the read-out against control, counted positive when it falls) is -4% (inactive). Moreover, the fluorescence ratio (interference) in test [15] was 0.9 (inactive). Besides, the red/green cell ratio (normalised) in [2] was 0.95 (inactive). In addition, the normalised cell number in [2] (setting [20]) turned out to be 1.01; in [2] (setting [21]), 0.96. Also, the half-maximal activity concentration (AC50) (usually the concentration at which the activity in the assay is half-maximal) in [3] is 11.8 µM (active). Moreover, the result in [6], in test [16] and in test [17] was inactive. Moreover, the fold change in test [7] (setting [22]) was 1.22 (inactive); in test [7] (setting [23]), 1.88. Moreover, the values for the cell count in test [7] (setting [24]) and in test [7] (setting [25]) were 2740 and 2230, respectively. The z-score in [18] was 0.075 (inactive).
For `N#C[C@@H]1C[C@@H]2C[C@@H]2N1C(=O)[C@@H](N)C12CC3CC(CC(O)(C3)C1)C2`, the red/green cell ratio (normalised) in test [2] is 0.9 (inactive). In addition, the normalised cell number is 1.31 in test [2] (setting [20]) and 1.19 in [2] (setting [21]). The call in test [9], in test [4], in [5], in [10], in test [11] and in [12] was inactive. In addition, the results for the fold change in test [7] (setting [22]) and in test [7] (setting [23]) were 0.886 (inactive) and 0.64, respectively. Besides, the cell count in test [7] (setting [24]) is 8720; in test [7] (setting [25]), 9840. In addition, in test [19], the remaining NAD was 10 nM (inactive).
